Experimental data as given in PubChem BioAssay (Tox21).
Inconclusive results are not listed. Where a call stands in place of a potency, no number is given. The source made the active and inactive calls. Unless noted, calls follow the shape of the dose curve; as a rule, active = well fitted curve in the direction sought with a large enough effect in the repeat runs; inconclusive = weak or mixed curves; inactive = no such curve, though single readings can be large; an effect the other way counts as inactive or inconclusive. Positions of bridges follow the written chain, without caps; N, C: chain ends. Non-standard residues stand in square brackets, D forms with d. Residues, ends and D or L forms follow the SMILES beside them. *: point of attachment. X2 = CC[C@H](C)CCCCC(=O)*; Dab = NCC[C@H](N)C(=O)O

Assays:
[1] = qHTS assay to identify small molecule antagonists of the glucocorticoid receptor (GR) signaling pathway - cell viability counter screen (AID 720693); also: nearly all actives have a fitted effect of over 55% in size; also: potency is read from the fitted curve at half-maximal effect
[2] = qHTS assay for identifying genotoxic compounds that show differential cytotoxicity against isogenic chicken DT40 cell lines with known DNA damage response pathways - wild type cell line (AID 743012); also: nearly all actives have a fitted effect of over 60% in size; also: potency is read from the fitted curve at half-maximal effect
How it was run: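 Viability by ATP luminescence (CellTiter-Glo, 30 min RT) after 40 h compound treatment at 37 C/5% CO2, using 300 parental DNA repair-proficient DT40 cells per well.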

[3] = qHTS assay for identifying genotoxic compounds that show differential cytotoxicity against isogenic chicken DT40 cell lines with known DNA damage response pathways - Rad54/Ku70 mutant cell line (AID 743015); also: nearly all actives have a fitted effect of over 60% in size; also: potency is read from the fitted curve at half-maximal effect
[4] = qHTS assay to identify small molecule antagonists of the androgen receptor (AR) signaling pathway using the MDA cell line - cell viability counter screen (AID 743041; also: nearly all actives have a fitted effect of over 45% in size; also: potency is read from the fitted curve at half-maximal effect)
How it was run: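 qHTS viability read-out; MDA-kb2 AR-luc; R1881-stimulated; 16 h exposure at 37C, 0% CO2; CellTiter-Fluor, 30 min; fluorescence intensity.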

[5] = biological target: Androgen receptor (Homo sapiens) (UniProt P10275); assay: qHTS assay to identify small molecule antagonists of the androgen receptor (AR) signaling pathway (AID 743035; active = well fitted inhibition curve with a large enough effect in the signal ratio in the repeat runs, not every such curve was filed as active; the % refers to the signal ratio)
Sequence of Androgen receptor (Homo sapiens) (P10275 whole entry, looked up): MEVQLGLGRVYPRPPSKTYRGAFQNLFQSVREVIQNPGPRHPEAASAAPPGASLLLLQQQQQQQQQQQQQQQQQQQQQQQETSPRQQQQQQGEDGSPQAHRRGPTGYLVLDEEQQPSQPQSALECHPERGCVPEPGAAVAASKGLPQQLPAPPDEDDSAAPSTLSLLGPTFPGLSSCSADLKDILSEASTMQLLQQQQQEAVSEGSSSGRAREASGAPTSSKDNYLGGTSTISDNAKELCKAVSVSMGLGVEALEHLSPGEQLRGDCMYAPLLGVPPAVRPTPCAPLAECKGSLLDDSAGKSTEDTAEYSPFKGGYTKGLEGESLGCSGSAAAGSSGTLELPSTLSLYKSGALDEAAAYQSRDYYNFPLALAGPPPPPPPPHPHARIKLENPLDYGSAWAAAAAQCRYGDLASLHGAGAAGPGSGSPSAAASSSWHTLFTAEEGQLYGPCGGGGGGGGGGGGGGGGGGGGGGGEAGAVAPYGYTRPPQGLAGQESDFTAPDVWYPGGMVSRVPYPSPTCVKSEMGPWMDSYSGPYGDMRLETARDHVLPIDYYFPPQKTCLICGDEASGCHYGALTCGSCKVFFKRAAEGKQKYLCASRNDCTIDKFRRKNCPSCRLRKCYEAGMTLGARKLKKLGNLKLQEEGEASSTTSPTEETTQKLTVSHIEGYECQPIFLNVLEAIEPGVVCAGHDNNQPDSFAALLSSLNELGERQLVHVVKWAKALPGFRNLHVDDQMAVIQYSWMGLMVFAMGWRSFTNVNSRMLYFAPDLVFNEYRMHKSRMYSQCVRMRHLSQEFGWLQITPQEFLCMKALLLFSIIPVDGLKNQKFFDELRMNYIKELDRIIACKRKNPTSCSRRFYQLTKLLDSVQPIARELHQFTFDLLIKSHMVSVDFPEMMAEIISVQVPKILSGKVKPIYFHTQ
How it was run: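 Antagonist mode: AR-bla HEK293 cells co-treated with test compounds and agonist R1881 for 16 h at 37C, 5% CO2. Beta-lactamase activity read as FRET fluorescence after 2 h room-temperature substrate loading.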

[6] = biological target: Androgen receptor (Homo sapiens) (UniProt P10275); assay: qHTS assay to identify small molecule agonists of the androgen receptor (AR) signaling pathway using the MDA cell line (AID 743040; also: nearly all actives have a fitted effect of over 20% in size)
How it was run: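 Agonist activity is measured as luciferase luminescence in human MDA-kb2 cells whose MMTV reporter responds to both AR and GR. Compounds in DMSO incubate 16 h at 37C, 0% CO2, and ONE-Glo is read after 30 min.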

[7] = biological target: Androgen receptor (Homo sapiens) (UniProt P10275); assay: qHTS assay to identify small molecule antagonists of the androgen receptor (AR) signaling pathway using the MDA cell line (AID 743042; also: nearly all actives have a fitted effect of over 55% in size)
How it was run: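 MDA-kb2 cells (human breast carcinoma, stably carrying an MMTV-luciferase reporter responsive to AR and GR) were plated at 3,000 cells/well and preincubated 5 hr at 37C, then given compound plus R1881 agonist for 16 h. ONE-Glo luminescence was read.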

[8] = qHTS assay to identify small molecule antagonists of the androgen receptor (AR) signaling pathway - cell viability counter screen (AID 743033; also: nearly all actives have a fitted effect of over 45% in size)
[9] = biological target: Androgen receptor (Homo sapiens) (UniProt P10275); assay: qHTS assay to identify small molecule agonists of the androgen receptor (AR) signaling pathway (AID 743036; active = well fitted activation curve with a large enough effect in the signal ratio in the repeat runs, with a control signal flat, not every such curve was filed as active; the % refers to the signal ratio)
How it was run: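 HEK293 cells stably carrying a UAS-driven beta-lactamase reporter (GeneBLAzer AR-UAS-bla-GripTite) were plated at 2,000 cells/well, rested 4 h at 37C, then exposed to compounds in DMSO for 16 h. LiveBLAzer B/G FRET substrate was added for 2 h at room temperature; fluorescence read.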

Compound | Potency [1] | Potency [2] | Potency [3] | Potency [4] | Potency [5] | Potency [6] | Potency [7] | Potency [8] | Potency [9]
CC(=O)N[C@@H](C=O)[C@@H](O)[C@H](O)[C@H](O)CO | inactive | inactive | inactive | inactive | – | – | – | – | –
CC[C@H](C)[C@H]1O[C@]2(CC[C@@H]1C)C[C@@H]1C[C@@H](C/C=C(\C)[C@@H](O[C@H]3C[C@H](OC)[C@@H](O[C@H]4C[C@H](OC)[C@@H](O)[C@H](C)O4)[C@H](C)O3)[C@@H](C)/C=C/C=C3\CO[C@@H]4[C@H](O)C(C)=C[C@@H](C(=O)O1)[C@]34O)O2 | 6.01 µM (active) | 3.76 µM (active) | 7.5 µM (active) | inactive | inactive | inactive | inactive | – | –
CC(=O)O[C@H]1CC[C@@]2(C)C(=CC[C@@H]3[C@@H]2CC[C@]2(C)C(c4cccnc4)=CC[C@@H]32)C1 | inactive | 5.31 µM (active) | – | inactive | inactive | inactive | inactive | inactive | inactive
Cc1cc(-n2c(=O)[nH]c(=O)n(C)c2=O)ccc1Oc1ccc(S(=O)(=O)C(F)(F)F)cc1 | inactive | 26.6 µM (active) | 26.6 µM (active) | inactive | – | – | – | – | –
O=S(=O)(O)CCCS(=O)(=O)O | inactive | inactive | inactive | inactive | – | – | – | – | –
C#CCOc1ccc2c(C)cc(=O)oc2c1 | inactive | inactive | – | inactive | – | – | – | inactive | –
CCCCC[C@H](O)/C=C/[C@@H]1[C@H]2C/C(=C/CCCC(=O)O)O[C@H]2C[C@H]1O | inactive | inactive | inactive | inactive | – | – | – | inactive | –
COc1ccc(C[C@H](C)NC[C@@H](O)c2ccc(O)c(NC=O)c2)cc1 | inactive | 26.6 µM (active) | 26.6 µM (active) | inactive | – | – | – | inactive | –
O.O=C([O-])CC([S-])C(=O)[O-].[Au+].[Na+].[Na+] (configuration not stated) | inactive | inactive | inactive | inactive | – | – | – | inactive | –
OCCN1CCN(CC/C=C2/c3ccccc3Sc3ccc(Cl)cc32)CC1 | inactive | 9.02 µM (active) | 11.4 µM (active) | inactive | inactive | inactive | inactive | – | inactive
CC[C@H](C)CCCCC(=O)N[C@@H](CCN)C(=O)N[C@H](C(=O)N[C@@H](CCN)C(=O)N[C@H]1CCNC(=O)[C@H]([C@@H](C)O)NC(=O)[C@H](CCN)NC(=O)[C@H](CCN)NC(=O)[C@H](CC(C)C)NC(=O)[C@@H](CC(C)C)NC(=O)[C@H](CCN)NC1=O)[C@@H](C)O (X2-[Dab]T[Dab][Dab][Dab][dL]L[Dab][Dab]T; lactam 4-C) | inactive | inactive | – | inactive | – | – | – | inactive | –
O=C(O)CC/C=C\CC[C@@H]1[C@@H](N2CCCCC2)[C@@H](O)C[C@@H]1OCc1ccc(-c2ccccc2)cc1 | inactive | 13.3 µM (active) | – | inactive | – | inactive | inactive | inactive | –
CSc1nc2cc(Oc3cccc(Cl)c3Cl)c(Cl)cc2[nH]1 | 10.7 µM (active) | 18.8 µM (active) | 21.1 µM (active) | inactive | – | – | – | inactive | –
NCc1ccccc1CC(=O)N[C@@H]1C(=O)N2C(C(=O)O)=C(CSc3nnnn3CC(=O)O)CS[C@H]12 | inactive | inactive | inactive | inactive | – | – | – | – | –
CCCC(CCC)C(N)=O | inactive | inactive | inactive | inactive | – | – | – | inactive | –
CCCCCCCCCCCCCCCCOCCOCCOCCOCCOCCOCCOCCOCCOCCOCCOCCOCCOCCOCCOCCOCCOCCOCCOCCOCCO | 13.4 µM (active) | 2.37 µM (active) | 29.8 µM (active) | 29.8 µM (active) | – | – | – | – | –
CO[C@H]1C[C@H](O[C@H]2[C@H](C)[C@@H](O[C@@H]3O[C@H](C)C[C@H](N(C)C)[C@H]3OC(C)=O)[C@@H](C)C[C@]3(CO3)C(=O)[C@H](C)[C@@H](OC(C)=O)[C@@H](C)[C@@H](C)OC(=O)[C@@H]2C)O[C@@H](C)[C@@H]1OC(C)=O | inactive | inactive | inactive | inactive | inactive | inactive | inactive | – | –
COc1ccc(CCNCC(O)COc2cccc(C)c2)cc1OC (configuration not stated) | inactive | 26.6 µM (active) | – | inactive | – | inactive | inactive | inactive | inactive
CC1CS(=O)(=O)CCN1/N=C/c1ccc([N+](=O)[O-])o1 (configuration not stated) | inactive | inactive | inactive | inactive | – | – | – | inactive | –
CCCCCCCCCCCC(=O)OC[C@@H](O)C1OC[C@H](O)[C@H]1O (some centres not stated) | inactive | inactive | inactive | inactive | – | – | – | inactive | –
CCC(c1ccccc1)c1noc(CCN(CC)CC)n1 (configuration not stated) | inactive | 23.7 µM (active) | – | inactive | inactive | – | inactive | inactive | –
CC(=O)O[C@H]1CC[C@@]2(C)C(=CC[C@H]3[C@@H]4CC[C@H](C(C)=O)[C@@]4(C)CC[C@@H]32)C1 | inactive | inactive | inactive | inactive | – | – | – | inactive | –
